The values that follow come from publication PMC11062922 (Nature Chemical Biology, 2023).

Where two headings read alike, the source gives them in different places.

Holding throughout (design): species or system human, MV4-11 + K-562 + COLO205 + SK-N-BE2 + OVCAR-8
The test system of assay [1] is ADCK3. As to conditions: read-out: apparent Kd, n = 1.
For assay [2], the system named is CLK1. As to conditions: read-out: apparent Kd, n = 1.
The test system of assay [3] is CLK2. As to conditions: read-out: apparent Kd; compound concentrations:100 nM and 1000 nM (sheet 'Samples'); n = 1.
Assay [4] has as its system CLK4. As to conditions: read-out: apparent Kd, n = 1.
Assay [5] has as its system FER. The following applies: read-out: apparent Kd, n = 1.
For assay [6], the system named is IGF1R. As to conditions: read-out: apparent Kd, n = 1.
Assay [7] concerns INSR. As to conditions: read-out: apparent Kd, n = 1.
For assay [8], the system named is PIK3CA. The following applies: read-out: apparent Kd; compound concentrations:100 nM and 1000 nM (sheet 'Samples'); n = 1.
The test system of assay [9] is PLK1. As to conditions: read-out: apparent Kd, n = 1.
The test system of assay [10] is CSNK1A1. The following applies: read-out: apparent Kd; compound concentrations: 100 nM and 1000 nM (sheet 'Samples'), CATDS: 0.108738920150242; n = 1.
For assay [11], the system named is CSNK1D. The following applies: read-out: apparent Kd; compound concentrations: 100 nM and 1000 nM (sheet 'Samples'), CATDS: 0.110076630605661; n = 1.
For assay [12], the system named is CSNK1E. The following applies: read-out: apparent Kd; compound concentrations: 100 nM and 1000 nM (sheet 'Samples'), CATDS: 0.12792065759961399; n = 1.
In assay [13] the test system is ILK. The following applies: read-out: apparent Kd; compound concentrations: 100 nM and 1000 nM (sheet 'Samples'), CATDS: 9.4718278447494406E-2; n = 1.
The subject of assay [14] is LIMK1. The following applies: read-out: apparent Kd, compound concentrations: 100 nM and 1000 nM (sheet 'Samples'), n = 1.
In assay [15] the test system is MAP2K2. As to conditions: read-out: apparent Kd; compound concentrations: 100 nM and 1000 nM (sheet 'Samples'), CATDS: 0.102896761563019; n = 1.
Assay [16] concerns MAPK10. The following applies: read-out: apparent Kd; compound concentrations: 100 nM and 1000 nM (sheet 'Samples'), CATDS: 5.09024054826294E-2; n = 1.
The subject of assay [17] is MAPK14. As to conditions: read-out: apparent Kd, compound concentrations: 100 nM and 1000 nM (sheet 'Samples'), n = 1.
Assay [18] deals with MAPK9. The following applies: read-out: apparent Kd; compound concentrations: 100 nM and 1000 nM (sheet 'Samples'), CATDS: 5.50671155445017E-2; n = 1.
Assay [19] concerns MAPKAPK2. The following applies: read-out: apparent Kd; compound concentrations: 100 nM and 1000 nM (sheet 'Samples'), CATDS: 5.16854933400041E-2; n = 1.
In assay [20] the test system is NNT. As to conditions: read-out: apparent Kd; compound concentrations: 100 nM and 1000 nM (sheet 'Samples'), CATDS: 4.6144486459290798E-2; n = 1.
For assay [21], the system named is PRKAG1. As to conditions: read-out: apparent Kd; compound concentrations: 100 nM and 1000 nM (sheet 'Samples'), CATDS: 9.6836813668462501E-2; n = 1.
The subject of assay [22] is VDAC3. The following applies: read-out: apparent Kd; compound concentrations: 100 nM and 1000 nM (sheet 'Samples'), CATDS: 4.4921279998790198E-2; n = 1.
Assay [23] concerns ERCC2. As to conditions: read-out: apparent Kd; compound concentrations:100 nM and 1000 nM (sheet 'Samples'); n = 1.
For assay [24], the system named is MAP4K5. As to conditions: read-out: apparent Kd; compound concentrations:100 nM and 1000 nM (sheet 'Samples'); n = 1.
The test system of assay [25] is ARAF. The following applies: read-out: apparent Kd; compound concentrations: 100 nM and 1000 nM (sheet 'Samples'), CATDS: 0.31382782577056201; n = 1.
Assay [26] has as its system PIK3CB. As to conditions: read-out: apparent Kd; compound concentrations: 100 nM and 1000 nM (sheet 'Samples'), CATDS: 0.29308113927572399; n = 1.
The test system of assay [27] is FES. As to conditions: read-out: apparent Kd; compound concentrations: 100 nM and 1000 nM (sheet 'Samples'), CATDS: 6.2151263603986602E-2; n = 1.
The subject of assay [28] is PRKCZ. The following applies: read-out: apparent Kd; compound concentrations: 100 nM and 1000 nM (sheet 'Samples'), CATDS: 4.7711419359540999E-2; n = 1.
The subject of assay [29] is PTK2B. The following applies: read-out: apparent Kd; compound concentrations: 100 nM and 1000 nM (sheet 'Samples'), CATDS: 0.144435732024948; n = 1.
Assay [30] has as its system PTK2. As to conditions: read-out: apparent Kd; compound concentrations: 100 nM and 1000 nM (sheet 'Samples'), CATDS: 9.0293978496921806E-2; n = 1.
In assay [31] the test system is RIPK3. As to conditions: read-out: apparent Kd; compound concentrations: 100 nM and 1000 nM (sheet 'Samples'), CATDS: 4.6981822696137099E-2; n = 1.
The subject of assay [32] is TNK1. As to conditions: read-out: apparent Kd; compound concentrations: 100 nM and 1000 nM (sheet 'Samples'), CATDS: 8.1384476326193098E-2; n = 1.
Assay [33] concerns TTK. The following applies: read-out: apparent Kd; compound concentrations: 100 nM and 1000 nM (sheet 'Samples'), CATDS: 4.6872796614934702E-2; n = 1.
For assay [34], the system named is ADCK1. As to conditions: read-out: apparent Kd; compound concentrations: 100 nM and 1000 nM (sheet 'Samples'), CATDS: 6.3645310719154996E-2; n = 1.
Assay [35] deals with FLT3. The following applies: read-out: apparent Kd; compound concentrations: 100 nM and 1000 nM (sheet 'Samples'), CATDS: 0.35383441234921298; n = 1.
Assay [36] has as its system JAK2. As to conditions: read-out: apparent Kd; compound concentrations: 100 nM and 1000 nM (sheet 'Samples'), CATDS: 0.243308820463081; n = 1.
The test system of assay [37] is LYN. As to conditions: read-out: apparent Kd; compound concentrations: 100 nM and 1000 nM (sheet 'Samples'), CATDS: 6.5965838221970899E-2; n = 1.
The subject of assay [38] is MTOR. As to conditions: read-out: apparent Kd; compound concentrations: 100 nM and 1000 nM (sheet 'Samples'), CATDS: 8.3808219559409397E-2; n = 1.
Assay [39] concerns PIK3CD. The following applies: read-out: apparent Kd; compound concentrations: 100 nM and 1000 nM (sheet 'Samples'), CATDS: 0.184193400818676; n = 1.
Assay [40] concerns PRKACG. As to conditions: read-out: apparent Kd; compound concentrations: 100 nM and 1000 nM (sheet 'Samples'), CATDS: 7.8396451474863002E-2; n = 1.
For assay [41], the system named is PRKDC. As to conditions: read-out: apparent Kd; compound concentrations: 100 nM and 1000 nM (sheet 'Samples'), CATDS: 6.9640678326095301E-2; n = 1.
Assay [42] relates to RET. As to conditions: read-out: apparent Kd; compound concentrations: 100 nM and 1000 nM (sheet 'Samples'), CATDS: 7.1676948179133407E-2; n = 1.
For assay [43], the system named is T1, T10.
T1 construct: gene NAT10
The following applies: read-out: apparent Kd; compound concentrations: 100 nM and 1000 nM (sheet 'Samples'), CATDS: 5.8337212061708103E-2; n = 1.

Setting [44] is: compound concentrations:100 nM and 1000 nM (sheet 'Samples').

Turning to `Nc1nc(-c2ccc3c(N)n[nH]c3c2)cc(N2CCC[C@@H](C(=O)Nc3ccccc3)C2)n1.Nc1nc(-c2ccc3c(N)n[nH]c3c2)cc(N2CCC[C@@H](C(=O)Nc3ccccc3)C2)n1.O=C(O)C(F)(F)F.O=C(O)C(F)(F)F` [GSK2288359A], the potency estimated from few doses in assay [1] (setting [44]) is 1100 nM.

In the case of `CNC(=O)c1c(F)cccc1Nc1nc(Nc2cc3c(cc2OC)CCN3C(=O)CN(C)C)nc2[nH]ccc12` [GSK1838705], the potency estimated from few doses in [1] (setting [44]) is 1340 nM; in assay [2] (setting [44]), 376 nM; in [3], 600 nM; in [4] (setting [44]) it was 137 nM; in assay [5] (setting [44]), 133 nM; in assay [6] (setting [44]), 1130 nM. Besides, the potency estimated from few doses is 759 nM in [7] (setting [44]), 176 nM in assay [8] and 2350 nM in assay [9] (setting [44]).

As to `Cl.Fc1ccc(-c2nc3n(c2-c2ccncc2)CCS3)cc1` [SKF-86002-A2], the potency estimated from few doses in assay [1] (compound concentrations: 100 nM and 1000 nM (sheet 'Samples'), CATDS: 0.13841841759658599) was 74.5 nM; in assay [10], 113 nM; in assay [11] it was 110 nM; in assay [12], 84.8 nM; in assay [13], 148 nM; in assay [14] (CATDS: 4.5083762748743803E-2), 1770 nM. Further, the potency estimated from few doses in assay [15] is 125 nM; in assay [16], 946 nM; in assay [17] (CATDS: 0.11352717514973699) it was 104 nM; in assay [18], 681 nM; in [19], 885 nM; in [20], 1550 nM. The potency estimated from few doses in assay [21] was 141 nM; in [22], 1810 nM.

On to `Nc1ncc(-c2cccnc2)c2scc(-c3ccc4c(c3)CCN4C(=O)Cc3ccccc3)c12` [GSK683281A], for which the potency estimated from few doses in [1] (setting [44]) was 760 nM; in assay [23] it was 1560 nM; in [24], 1560 nM.

`N#Cc1c(C(=O)c2ccccc2)cnn1-c1ccccc1` [RO1150868-000]: the potency estimated from few doses in [1] (compound concentrations: 100 nM and 1000 nM (sheet 'Samples'), CATDS: 0.41640381160796702) is 510 nM; in assay [25], 875 nM; in assay [26], 1020 nM.

With `COc1cc(C)c(NC(=O)CN(C)C)cc1Nc1nc(Nc2cccc(F)c2C(N)=O)c2cc[nH]c2n1` [GSK2213727A], the potency estimated from few doses was 688 nM in [1] (compound concentrations: 100 nM and 1000 nM (sheet 'Samples'), CATDS: 5.9808730869804497E-2); 335 nM in assay [2] (compound concentrations: 100 nM and 1000 nM (sheet 'Samples'), CATDS: 7.7083223058971695E-2); 936 nM in assay [4] (compound concentrations: 100 nM and 1000 nM (sheet 'Samples'), CATDS: 5.4708251309819003E-2); 82.7 nM in assay [5] (compound concentrations: 100 nM and 1000 nM (sheet 'Samples'), CATDS: 0.15534788887379899); 609 nM in [27]; 94.7 nM in assay [6] (compound concentrations: 100 nM and 1000 nM (sheet 'Samples'), CATDS: 0.14317930106922699). Further, the potency estimated from few doses in assay [7] (compound concentrations: 100 nM and 1000 nM (sheet 'Samples'), CATDS: 0.19841534550213699) was 56.7 nM; in [9] (compound concentrations: 100 nM and 1000 nM (sheet 'Samples'), CATDS: 5.09869917251893E-2), 1230 nM; in assay [28] it was 1660 nM; in assay [29], 93.3 nM; in assay [30], 231 nM; in [31], 1790 nM. For the same compound, the potency estimated from few doses is 293 nM in assay [32] and 1810 nM in assay [33].

`O=C(Nc1cccc(-c2nn3ncccc3c2-c2ccnc(Nc3cccc(C(F)(F)F)c3)n2)c1)c1c(F)cccc1F` [GSK299495A]: the potency estimated from few doses in assay [1] (compound concentrations: 100 nM and 1000 nM (sheet 'Samples'), CATDS: 1) is 233 nM.

Regarding `CN(c1ccc(NC(=O)Nc2cc(C(F)(F)F)ccc2F)cc1)c1ccnc(Nc2ccc(S(N)(=O)=O)cc2)n1` [GW809893X], the potency estimated from few doses in assay [34] was 1370 nM; in [35], 36.1 nM; in [36], 65 nM; in assay [14] (CATDS: 6.0612482504371901E-2), 1630 nM; in assay [37], 1210 nM; in assay [17] (CATDS: 7.0797769182365994E-2), 973 nM. Also, the potency estimated from few doses was 610 nM in assay [38]; 107 nM in assay [39]; 728 nM in assay [40]; 1020 nM in assay [41]; 938 nM in assay [42]; 1880 nM in assay [43].
